Measured values reported in the supplement of paper PMC10681739.
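Further: Full-length recombinant human ETS1 or RUNX1 bound to double-stranded 36-bp genomic probes on microarrays, detected by protein-specific primary antibody and Alexa488 secondary, spot fluorescence as median of four replicate spots.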

These sequences were tested against RUNX1 (UniProt Q01196) (assay: RUNX1 binding intensity (PBM fluorescence) in presence of ETS1, normalised to RUNX1-only experiment (arbitrary fluorescence units); higher = stronger binding). Conditions: RUNX1 concentration 2 nM; ETS1 concentration 25 nM.
RUNX1, sequence (Q01196 whole entry): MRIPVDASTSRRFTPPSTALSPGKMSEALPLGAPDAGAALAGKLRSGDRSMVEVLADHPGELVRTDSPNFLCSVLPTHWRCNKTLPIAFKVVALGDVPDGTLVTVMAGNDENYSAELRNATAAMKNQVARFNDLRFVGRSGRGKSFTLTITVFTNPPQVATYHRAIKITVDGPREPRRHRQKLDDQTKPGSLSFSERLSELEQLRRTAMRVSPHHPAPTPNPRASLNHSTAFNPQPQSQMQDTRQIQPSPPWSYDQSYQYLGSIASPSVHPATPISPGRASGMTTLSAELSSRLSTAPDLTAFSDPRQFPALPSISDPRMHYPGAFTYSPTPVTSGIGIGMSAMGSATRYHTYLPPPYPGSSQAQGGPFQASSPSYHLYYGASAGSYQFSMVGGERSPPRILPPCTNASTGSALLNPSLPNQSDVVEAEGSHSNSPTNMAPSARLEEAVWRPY
Procedure: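 Cooperative gcPBM on 36-bp genomic probes with neighbouring ETS1 and RUNX1 sites. Recombinant human RUNX1 (2 nM) was incubated alone or with ETS1 (25 nM) and detected with anti-RUNX1 antibody plus Alexa488 secondary. Values are medians over 4 replicate spots; the RUNX1+ETS1 data were normalised to the RUNX1-only data. The probes sit in constant array flanks that are not printed.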
ATACTGAGTCATTTCCTGTGGTGTTATTGTGTTGTA was tested, and the RUNX1 binding intensity was 1570. Sequence AAGGGAGCCGCCCGGAAACCGCGCGGCAAAGATGCC has an RUNX1 binding intensity of 1050. GGGACGGGGAGGGCAGGATGTGGTCGCTCTTCCCTC gave an RUNX1 binding intensity of 1750. In the case of CCTGTACGGAAGCTACTCTGGTTTCATGTGGTTTCA, the RUNX1 binding intensity was 1030. With AGGGCATTTCCTTTGGGGCTGGTGGTCACGGACAAC the RUNX1 binding intensity was 1430. ATGGGGAACGGGAAATACGGCGGGAACCACAATCGC was tested, and the RUNX1 binding intensity was 1020. Sequence ATTAGAGGTAGAGGAAATACCACATGCAAAGGTTTG has an RUNX1 binding intensity of 863. CCCACCCAGGAAGCCGTCCTAACCACAACAGCCCTC was tested, and the RUNX1 binding intensity was 6790. With GGACGCCGCCGGAAGCGCGACCCGCACTCCCGGTAG the RUNX1 binding intensity was 1260. AGGCAAACAGGATGTTCCTCTCCCACATGCAGACTT gave an RUNX1 binding intensity of 1300. GGCCGGCTTCCGGGGCGGGTGGAAAGGAGCCACAAG was tested, and the RUNX1 binding intensity was 1260. With TAAGCAGGGAATAGAGGAAGTGGTTTTGTCTCAGGC the RUNX1 binding intensity was 1780. In the case of CGAACTCCCGTCCGGCCGCGCCCGCAGCCCGCCGCC, the RUNX1 binding intensity was 1130. ACACAGGAAGCAAAAGTTAAGCTATAAAACCCGCAA was tested, and the RUNX1 binding intensity was 1240. For GAGGGACAGGATGCCGCCAGGAACCACAAGAGCTTC, the RUNX1 binding intensity was 1300. For TTAGGCTCATGGGAAATGTGGTTTCTAAATCGCGGG, the RUNX1 binding intensity was 988. With CAGGGCACCTCCTACTTCCCCCCGCAGATAACTACC the RUNX1 binding intensity was 906. With CCCCACCCAGACAGGAAACTGTGGCTTCTATCAGAT the RUNX1 binding intensity was 1550. AATATACGGTGAGGATGTGGGCAAAAAACAAAGAGG gave an RUNX1 binding intensity of 965. With AACTAGAGCGTCATTTCCTGTGGGTACAAGTCCAGT the RUNX1 binding intensity was 1370. For TGAGCACAGTATTTCCTGTGGTTTCTATTGCATTTC, the RUNX1 binding intensity was 3540. With AGGCCAGACGCCTTCCGTGGTTTACGGTGAGGGTGG the RUNX1 binding intensity was 799. Sequence AGGCCCGGATACCCGCCCCCAAAACCGCGTCCACAA has an RUNX1 binding intensity of 1090. In the case of AACAACTGACCGGACAGAACACAGCCACAAAACACG, the RUNX1 binding intensity was 928. With GAGCGCCCACTTCCTGTTTACCACCCAGCCTCTTCG the RUNX1 binding intensity was 7590. Sequence GTGTGGAAGGAGGAAGCGAGAATGTGGTTACTTAGG has an RUNX1 binding intensity of 1190. In the case of GAGTGCCGTTTCCCCCGCTCACCGCGGGCTAGGGAG, the RUNX1 binding intensity was 1040. CGGGACACAGGAAGCCGTTGTGGGGCCCCGGGGCCA gave an RUNX1 binding intensity of 982. For CCCACCCTCGCCGGAAGCCGAGCGGTTTCTACATCA, the RUNX1 binding intensity was 1540. Work on AGACAGGAGTTCAGGAAGCTGCGGTCTAGATTATGT yielded an RUNX1 binding intensity of 1710. In the case of CGGTCAGGTCGCAGGAAACCACAGCGGCAGCGCGGC, the RUNX1 binding intensity was 1840. Sequence TGTCGGGCGGATGTGTACCGGCGGTAATATAGTAAG has an RUNX1 binding intensity of 1220. CATGTGCTTCCGGCTTGATCTGTGGTTATTCTGGTT was tested, and the RUNX1 binding intensity was 3010. CCACGGCTGGCTTCCTGTGTGGTTGGCACGCCTTAC was tested, and the RUNX1 binding intensity was 1620. In the case of CCGTGGAAGGAAACGCTGCCAACCGCAACAGAAATG, the RUNX1 binding intensity was 3550. GCAGAGAGGAGGGGATGTGGTTTCACAGCTTGCTCC showed an RUNX1 binding intensity of 937. Work on GGCAAACAGGAAACACTCCCAGGGCTGTGGGCTCCT yielded an RUNX1 binding intensity of 1150. With CAGTTTATCCTGTGAGAGCCTTGTGGTTCCTACTAA the RUNX1 binding intensity was 859. With TGCCGGGCCCCGGATGTCACCGCAGCCGCCATCTTA the RUNX1 binding intensity was 1990. Sequence TTTACTGAGAGGAAGTGGTTCTTGTGGGTGAAGGTC has an RUNX1 binding intensity of 1530.
